KCNQ2 block = blocks the rat KCNQ2 potassium channel; O88943; CHO-K1 KCNQ2, FluxOR thallium flux, 20 min; stronger effect = lower value; B-score at 10 µM; 310,000 tested, 1.1% active;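 active = fluorescence ratio B-score at most minus 3 library SDs, with starting brightness B-score within 2 library SDs, cut at about -5.5 in these data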
KCNQ2 enhance = potentiators of rat KCNQ2 potassium channel. O88943. CHO-K1 KCNQ2, FluxOR thallium flux fluorescence; stronger effect = higher value. B-score at 10 µM. 310,000 tested, 0.54% active;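 active = fluorescence ratio B-score at least 3 SD of library B-scores, with initial fluorescence B-score within 3 of them, cut at about 5.3 in these data; same plate scores as AID 2156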;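 also: B-score of peak minus minimum over baseline fluorescence ratio after K+ and Tl+ stimulus; positive B-score means potentiation of KCNQ2 with more thallium influx and brighter signal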
Kir21 confirm = confirmation of mouse Kir2.1 potassium channel inhibitors | AID 2032 | Tl flux remaining, % of negative control (stronger effect = lower value), % at 10 µM | shares compounds with KCNQ2 enhance | Kir2.1-expressing cells, FluxOR thallium flux fluorescence; stronger effect = lower value | 2,300 tested, 41% active;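 active = Primary-screen hit whose thallium flux fell at least 3 control SD below untreated wells in both duplicates, with normal baseline fluorescence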;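 also: 0% = blank wells without stimulus and 100% = stimulated no-compound controls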
HEK293 Tl flux = counter-screen for Kir2.1 inhibitors: effect in parental HEK293 cells | shares compounds with KCNQ2 enhance | FluxOR thallium flux fluorescence; 0% = unstimulated blank wells | FluxOR signal as % of negative control (100 = no effect), % at 10 µM | 2,300 tested, 19% active;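 active = dye signal at least 3 control SD above or below untreated wells in both duplicates, raw fluorescence within 3, either direction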;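 also: percent is based on the flux ratio of peak minus minimum fluorescence over baseline F0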
CHO-K1 Tl ctr = alters thallium flux in parental CHO-K1 cells, KCNQ2 counter-screen; AID 2282; FluxOR thallium flux fluorescence; zero = vehicle mean+3SD, 100% = vehicle-minus-blank window; activity increase over 3SD of controls, % at 10 µM; 1,200 tested, 43% active; shares compounds with KCNQ2 enhance;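 active = signal rise of at least 3 SD above the untreated control mean, in both duplicate wells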;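 also: counter screen of KCNQ2 potentiator hits so any rise reflects channel-independent effects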
KCNQ1 sel pot = human KCNQ1 counter-target activity of KCNQ2 potentiators; shares compounds with KCNQ2 enhance; CHO KCNQ1 stable, FluxOR thallium flux fluorescence; beyond 3SD, as % of vehicle-control signal; activation over 3SD threshold, % at 10 µM; 1,200 tested, 28% active; AID 2283;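 active = fluorescence ratio rise of at least 3 SD of vehicle wells above their mean, in both replicate wells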;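 also: 0% = vehicle mean plus 3 SD and 100% = vehicle minus unstimulated blank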
KCNQ2 pot confirm = rat KCNQ2 channel potentiator confirmation. shares compounds with KCNQ2 enhance. CHO-KCNQ2 cells, FluxOR thallium flux fluorescence. potentiation, less the hit threshold, % at 10 µM. 1,200 tested, 68% active. AID 2287;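 active = fluorescence ratio rising 3 SD or more over the vehicle control mean in both replicates, plus primary screen hit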;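 also: peak minus minimum thallium fluorescence divided by baseline after K/Tl stimulus; 0% = vehicle mean plus 3 SD and 100% = vehicle minus unstimulated blank difference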
Kir2-1 sel = tests whether KCNQ2 potentiators also affect mouse Kir2.1; shares compounds with KCNQ2 enhance; HEK293 Kir2.1, FluxOR thallium flux fluorescence; activity over 3SD threshold, % at 10 µM; 1,200 tested, 2% active;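 active = fluorescence ratio rise of at least 3 SD above the vehicle-control mean, seen in both replicates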;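 also: 0% = vehicle mean plus 3 SD and 100% = vehicle minus no-stimulus blank window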
KCNQ2 W236L pot = potentiates the retigabine-insensitive rat KCNQ2 W236L mutant channel. 940 tested, 10% active. current increase over 3SD of negative controls (%), stronger effect = higher value, % at 25 µM. CHO KCNQ2-W236L, automated patch clamp current. shares compounds with KCNQ2 enhance;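 active = current increase at least 3 SD of the untreated controls above them in both duplicate recordings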
Target sequence (O88943 whole entry W236L, looked up): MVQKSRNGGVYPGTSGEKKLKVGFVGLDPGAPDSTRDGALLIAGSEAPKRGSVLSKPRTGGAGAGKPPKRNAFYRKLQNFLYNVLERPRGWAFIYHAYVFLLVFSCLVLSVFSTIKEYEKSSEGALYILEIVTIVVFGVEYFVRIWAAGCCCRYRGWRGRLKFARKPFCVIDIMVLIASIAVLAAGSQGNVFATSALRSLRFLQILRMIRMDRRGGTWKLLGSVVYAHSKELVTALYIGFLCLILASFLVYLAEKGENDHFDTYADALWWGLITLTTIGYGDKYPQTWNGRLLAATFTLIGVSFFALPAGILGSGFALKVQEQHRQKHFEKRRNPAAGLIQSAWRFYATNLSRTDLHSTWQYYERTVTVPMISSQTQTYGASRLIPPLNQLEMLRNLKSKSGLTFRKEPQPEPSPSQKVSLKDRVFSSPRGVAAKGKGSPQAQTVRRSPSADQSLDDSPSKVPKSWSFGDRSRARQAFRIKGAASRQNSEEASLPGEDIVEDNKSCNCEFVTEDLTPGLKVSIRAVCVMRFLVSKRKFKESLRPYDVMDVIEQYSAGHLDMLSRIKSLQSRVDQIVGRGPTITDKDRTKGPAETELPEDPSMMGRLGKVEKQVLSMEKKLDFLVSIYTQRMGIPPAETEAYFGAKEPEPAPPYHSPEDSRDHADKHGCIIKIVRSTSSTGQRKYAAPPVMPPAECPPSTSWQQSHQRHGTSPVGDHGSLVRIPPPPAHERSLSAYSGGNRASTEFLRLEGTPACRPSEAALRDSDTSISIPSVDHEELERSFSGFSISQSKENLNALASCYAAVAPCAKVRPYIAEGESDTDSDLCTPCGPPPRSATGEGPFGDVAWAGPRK
* = called active by the depositor; i = inactive; . = not tested or not shown. The list is not random: actives were taken first. Their share in the collection is about 1.6%.

SMILES | KCNQ2 block | KCNQ2 enhance | Kir21 confirm | HEK293 Tl flux | others
CSc1ccc(CN2CCC(CO)(CCOc3ccccc3)CC2)cc1 | i | 0.62 | 42.5%* | i
COc1ccccc1OCCCCOc1ccccc1C(C)=O | i | 0.77 | . | .
Cc1cc(O)cc(=O)n1Cc1ccccc1 | i | 0.23 | . | .
C/C(=N\NC(=O)c1cc2ccccc2cc1O)c1ccccn1 | i | 5.87* | i | 166.5%* | CHO-K1 Tl ctr=-9.2;KCNQ1 sel pot=3.0*;KCNQ2 pot confirm=-8.6;Kir2-1 sel=-29.4
c1ccc(-c2nc3ccccc3[nH]2)cc1 | i | 1.26 | . | .
CCCCCCCCCn1c2c(c(=N)c3c1CCC3)CCC2 | -6.08* | -6.08 | 10.0%* | i
O=C(COc1cccc2ccccc12)Nc1ccc(Cl)cc1C(=O)O | i | 7.2* | i | 129.0%* | CHO-K1 Tl ctr=-1.6;KCNQ1 sel pot=-1.1;KCNQ2 pot confirm=23.1*;Kir2-1 sel=-31.4;KCNQ2 W236L pot=i
CCOC(=O)c1c(NS(=O)(=O)Cc2ccccc2)sc2c1CCCC2 | i | . | i | 337.5%*
O=c1[nH]c2ccc(S(=O)(=O)Nc3ccc(Cl)cc3)cc2[nH]1 | i | . | . | .
Cc1ccc(C2NC(=O)Cc3ccccc32)cc1 (stereo not given) | i | 0.02 | . | .
COc1ccc2c(c1)C(SCC(=O)NCCc1ccc(Cl)cc1)CC(C)(C)O2 (stereo not given) | i | . | . | .
O=C(Cc1cccc(F)c1)Nc1ccc2c(c1)CCC2 | i | 5.5* | i | i | CHO-K1 Tl ctr=3.6*;KCNQ1 sel pot=-12.9;KCNQ2 pot confirm=21.3*;Kir2-1 sel=-25.2;KCNQ2 W236L pot=i
COC(=O)C1=C(C)N=C2SCCC(=O)N2C1c1ccc(OC(=O)c2ccco2)cc1 (stereo not given) | i | . | 52.5%* | i
CCOc1cc(C)c(Cl)cc1S(=O)(=O)NCc1ccco1 | i | . | 55.5%* | i
CC(C)Oc1ccc(S(=O)(=O)N2CCCCC2)cc1NC(=O)C1CSC2(C)CCC(=O)N12 (stereo not given) | i | 0.24 | . | .
Cc1ccc(/C=N/N2C(=S)SC(C)(C)C2N(O)C(=O)Nc2ccc([N+](=O)[O-])cc2)cc1 (stereo not given) | i | . | . | .
Cc1[nH]nc2c1C(c1ccsc1)C1=C(CC(C)(C)CC1=O)N2 (stereo not given) | i | 0.03 | . | .
CCCCCCSc1cccc(-c2nc3ccc(Cl)cn3c2NCc2ccccc2)c1 | i | . | . | .
CN(C)S(=O)(=O)c1cccc(C(=O)Nc2ccccc2Cl)c1 | i | 0.02 | . | .
CCC(C(=O)NCCN1CCOCC1)n1c2ccccc2c2nc(=O)cc(C)n21 (stereo not given) | i | 0.23 | . | .
O=C(NCCCN1CCOCC1)c1ccc(CSc2ccc(Cl)cc2)cc1 | i | 0.59 | 62.0%* | i
COc1cc2c(cc1OC)C(C)N(C(=O)c1cccs1)CC2 (stereo not given) | i | . | . | .
O=C(CSCc1c(F)cccc1Cl)NCCSCc1ccco1 | i | . | . | .
Cc1cccc(CC(=O)NC2CCCCCC2)c1 | i | 6.71* | i | i | CHO-K1 Tl ctr=-6.0;KCNQ1 sel pot=-37.4;KCNQ2 pot confirm=11.0*;Kir2-1 sel=-33.9;KCNQ2 W236L pot=i
COc1ccc(-c2noc(CCCOc3ccc(Cl)cc3Cl)n2)cc1 | i | . | . | .
SMILES | KCNQ2 block | KCNQ2 enhance | Kir21 confirm | HEK293 Tl flux | others
CC(=O)C1=C(C)Nc2ncnn2C1c1ccccc1F (stereo not given) | i | . | . | .
COc1cc2cc(CN(Cc3cccs3)C(=S)Nc3ccccc3)c(=O)[nH]c2cc1OC | i | 0.36 | . | .
CCOc1ccc(OCCC(=O)OCC(=O)NC(C)c2ccccc2)cc1 (stereo not given) | i | 0.46 | . | .
Clc1cccc(Cl)c1COn1nnc2ccccc21 | i | . | . | .
CCCNC(=O)c1ccccc1NC(=O)c1ccccc1N(C)S(=O)(=O)c1ccccc1 | i | . | . | .
O=C(/C=C/c1ccc(-c2ccccc2[N+](=O)[O-])o1)c1ccc(F)cc1 | i | . | . | .
O=C(Cc1ccc(Cl)cc1)NNC(=O)C1CC=CCC1C(=O)O (stereo not given) | i | . | . | .
CSc1nc2ccc3nc(NC(=O)c4ccc(C)cc4)sc3c2s1 | i | 0.66 | . | .
Cc1cc(=O)[nH]c(SCC(=O)N2CCN(C(c3ccccc3)c3ccccc3)CC2)n1 | i | 10.3* | i | i | CHO-K1 Tl ctr=-2.2;KCNQ1 sel pot=9.2*;KCNQ2 pot confirm=5.0*;Kir2-1 sel=-25.6;KCNQ2 W236L pot=i
Cc1ccc(NC(=O)COC(=O)Cn2cnc3c2c(=O)n(C)c(=O)n3C)c(Cl)c1 | i | 0.02 | . | .
O=c1[nH]cnc2sc3c(c12)CCC3 | i | . | . | .
Cc1cc(C)c(C)c(S(=O)(=O)NCc2ccco2)c1C | i | . | 54.5%* | i
CCc1cc(-c2n[nH]c(C)c2-c2nc3ccccc3s2)c(O)cc1OCC(=O)NN | i | . | . | .
Brc1cccc(C=Nc2cccc3ncccc23)c1 | i | 0.34 | . | .
CC1CCCCN1C(=O)CSc1nc(-c2ccccc2)cc(=O)[nH]1 (stereo not given) | i | 0.32 | . | .
Oc1c(Br)cc(Br)cc1C=Nc1cccnc1 | i | 8.43* | i | i | CHO-K1 Tl ctr=-10.0;KCNQ1 sel pot=-14.5;KCNQ2 pot confirm=17.2*;Kir2-1 sel=-39.5;KCNQ2 W236L pot=i
COc1ccc(C(=O)OCCc2sc[n+](CC(=O)c3ccccc3)c2C)cc1 | i | 1.46 | . | .
Cc1cccc(/C=N/NC(=O)Cc2ccc(Cl)cc2)c1O | i | 7.19* | i | 69.0%* | CHO-K1 Tl ctr=-8.9;KCNQ1 sel pot=7.6*;KCNQ2 pot confirm=2.5*;Kir2-1 sel=-25.1;KCNQ2 W236L pot=i
CCCOC1CCCN(C(=O)c2cc(Cl)c(Cl)cc2C(=O)O)C1 (stereo not given) | i | 8.55* | i | i | CHO-K1 Tl ctr=-11.0;KCNQ1 sel pot=-17.7;KCNQ2 pot confirm=-7.7;Kir2-1 sel=-33.9
CN1CCN(c2ccccc2NC(=O)Cc2ccc(Cl)cc2)CC1 | i | 1.89 | . | .
NC(=O)CCn1c2ccccc2c2ccccc21 | i | 0.2 | . | .
Cc1ccc(CNCC(O)(c2ccc(F)cc2)c2ccc(F)cc2)cc1 | i | . | . | .
CCC(C)[C@H](NC(=O)C1CC(=O)N(c2ccc(OC)cc2)C1)C(=O)NC1CCCC1 (stereo not given in full) | i | 0.33 | . | .
Cn1c(SCC(=O)N2c3ccccc3Sc3ccccc32)nc2ccccc21 | i | . | . | .
CCN(c1cccc(C)c1)S(=O)(=O)c1cc2c3c(c1)CCC(=O)N3CCC2 | i | . | i | i
COc1cccc(NC(=O)c2ccc3c(c2)CCN3S(C)(=O)=O)c1 | i | 17.1* | i | i | CHO-K1 Tl ctr=2.5*;KCNQ1 sel pot=-13.6;KCNQ2 pot confirm=-31.5;Kir2-1 sel=-40.0
Cc1ccc(S(=O)(=O)N(C)c2ccc(C(=O)NCC(c3cccs3)N3CCOCC3)cc2)cc1 (stereo not given) | i | . | . | .
COC(=O)c1cc(S(=O)(=O)N2c3ccccc3CC2C)cn1C (stereo not given) | i | . | . | .
CN(C)c1ccc(Nc2nc(N)c3ccccc3n2)cc1 | i | 1.52 | 32.5%* | i
O=c1c2cnn(-c3ccccc3)c2nc(-c2cccs2)n1-c1ccc(Cl)cc1 | i | . | . | .
